Cruzain inh noDet: blocks cruzain activity in detergent-free assay. purified cruzain, Z-FR-AMC fluorescence, no detergent. 2.3% of 200,000 active. Potency, µM, inactives show max response, negative = inhibition, hits mostly inhibitors;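 also: plate controls were enzyme without inhibitor for no effect and buffer without enzyme for full effect; nearly all actives have a fitted effect of over 40% in size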
Target sequence (P25779 123-467 limits assumed): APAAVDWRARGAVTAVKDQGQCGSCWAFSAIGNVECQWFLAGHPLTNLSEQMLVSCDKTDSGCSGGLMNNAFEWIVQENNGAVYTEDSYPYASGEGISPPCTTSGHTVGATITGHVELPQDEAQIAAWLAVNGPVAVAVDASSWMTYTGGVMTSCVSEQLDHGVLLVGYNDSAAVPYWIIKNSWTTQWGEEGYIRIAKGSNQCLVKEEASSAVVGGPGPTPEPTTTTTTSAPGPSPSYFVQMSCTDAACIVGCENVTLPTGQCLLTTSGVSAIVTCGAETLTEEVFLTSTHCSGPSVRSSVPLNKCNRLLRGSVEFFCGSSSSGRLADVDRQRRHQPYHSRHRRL
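Purified cruzain at 1.5 nM, pre-incubated 15 min with compound at room temperature in 100 mM sodium acetate pH 5.5, 5 mM DTT, 0.00005% Triton X-100. Reaction started with 2 uM Z-FR-AMC; AMC fluorescence increase over 60 s gives rate.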
Cruzain Triton: inhibitors of Trypanosoma cruzi cruzain with detergent; purified cruzain, Z-FR-AMC fluorescence, 0.01% Triton; AID 1478; 0.43% of 200,000 active; P25779; Potency, µM, for the others: max response, negative = inhibition, hits mostly inhibitors;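 also: plate controls were neutral wells for no effect and buffer without enzyme for full effect; nearly all actives have a fitted effect of over 40% in size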
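Steps: dispense cruzain (1.5 nM final) in acetate buffer pH 5.5 with DTT and 0.01% Triton X-100; pin-transfer compounds; incubate 15 min RT; add Z-FR-AMC (2 uM final); read fluorescence every 30 s, using the 60 s intensity change.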
Active calls of the source: *; ? = inconclusive. In the library only some 2.4% were active in any assay of this set; here they are far more common. Calls follow the shape of the dose curve; as a rule, active = well fitted curve in the direction sought with a large enough effect; inconclusive = small, poorly fitted or top-dose-only effect, or another doubt; inactive = no such curve, though single readings can be large; an effect the other way counts as inactive or inconclusive. Potency is read from the fitted curve at half-maximal effect.

SMILES	Cruzain inh noDet	Cruzain Triton
CC(NC(=O)c1sc2ncccc2c1-n1cccc1)c1ccccc1 (configuration not stated)	-21.8%	-3.4%
CCn1c(=O)c(C(=O)Nc2ccccc2S(N)(=O)=O)c(O)c2ccccc21	?	-3.6%
O=C(Nc1nnc(C2CC2)s1)c1cc2c(s1)CCCCCC2	6.31µM*	6.1%
CCc1ccc(NC(=O)Cn2c(-c3cncs3)nc3ccccc32)cc1	4.1%	-5.2%
CC(C)COc1ccc(C(=O)Nc2scc(-c3ccc(Cl)cc3Cl)c2C(N)=O)cc1	10µM*	-18.4%
Cc1csc(NC(=O)c2cc3c(s2)CCC3)n1	-7.8%	-11.4%
CC1CCCN(CCCNC(=O)c2ccc3c(c2)N(Cc2ccc(Cl)cc2)C(=O)c2ccccc2S3(=O)=O)C1 (configuration not stated)	?	-0.2%
Cc1nc(N2CCN(Cc3nc4ccccc4[nH]3)CC2)c2oc3ccccc3c2n1	?	-5.9%
Cc1ccc(S(=O)(=O)Nc2cccc3cccnc23)cc1	12.8%	-0.1%
COc1ccccc1N1CCN(CCCNC(=O)c2cnn(-c3cccc(Cl)c3)c2C2CCN(C(=O)OC(C)(C)C)CC2)CC1	10.6%	-0.4%
CCN(C(=O)c1c(C)oc2ncnc(N3CCCCC3)c12)c1cc(C)ccc1C	0.4%	0.6%
CCOc1ccc(NC(=O)c2c(NCc3cccnc3)sc3c2CCC(C)C3)cc1 (configuration not stated)	18.1%	-4.4%
Fc1ccccc1COc1ccccc1/C=N/Nc1nc(N2CCCC2)nc(N2CCCC2)n1	?	-2.6%
Cc1nn(S(=O)(=O)c2ccc(C(C)(C)C)cc2)c(C)c1S(=O)(=O)N1CCCCCC1	?	0.0%
Cc1cccc(NC(=O)CN2C(=O)N/C(=C/c3ccc(C)s3)C2=O)c1	3.98µM*	-3.7%
CCc1ccc(Sc2cc(C(=O)NCCCN3CCCC(C)C3)c3ccccc3n2)cc1 (configuration not stated)	-14.2%	1.0%
Cc1c(Cl)cccc1-n1ncc(C(=O)Nc2ccc(F)cc2F)c1C1CCN(C(=O)OC(C)(C)C)CC1	-12.6%	-11.7%
CCCCNC(=O)CC1C(=O)N(Cc2ccccc2)C(C)c2nc3ccccc3n21 (configuration not stated)	12.6µM*	-22.8%
COc1cc(OC)cc(C(=O)Nc2ccc(-c3nc4ccccc4o3)cc2)c1	?	-4.8%
CN(C)c1ccc(-c2nc3cnccn3c2Nc2cccc(C(F)(F)F)c2)cc1	0.1%	-8.2%
O=S(=O)(c1ccc(-c2csc(Nc3ccc(Br)cc3)n2)cc1)N1CCCC1	31.6µM*	-1.9%
Cc1ccc(OCCSCc2nnc(NC(=O)Nc3cccc(Cl)c3)s2)cc1	15.8µM*	-1.5%
O=C(Nc1cccc(-c2nc3ccccc3[nH]2)c1)c1cccc(NC(=O)c2ccco2)c1	5.01µM*	10µM*
Cc1ccccc1-c1cc(N(C)C)ncn1	0.7%	4.6%
CCn1cnc2cc(NS(=O)(=O)c3ccc(C)cc3)ccc21	20.0%	0.3%
SMILES	Cruzain inh noDet	Cruzain Triton
COc1cccc(/C=N/NC(=O)c2cccc([N+](=O)[O-])c2)c1OS(=O)(=O)c1ccccc1	-17.8%	0.0%
O=C(COc1ccc(Br)cc1)Nc1ccc(-c2nnc(-c3ccco3)o2)cc1	10µM*	4.9%
CN(C)CCNc1oc(/C=C/c2ccccc2)nc1C#N	25.1µM*	-28.6%
O=C1/C(=C/c2cccnc2)SC(=S)N1c1ccccc1	9.9%	-6.9%
COc1cccc2c1Oc1ncccc1N(c1ccc(C(=O)NCc3cccc(C)c3)s1)C2	-16.2%	-3.8%
Cc1cccc(CN(CC(=O)N/N=C/c2ccco2)S(=O)(=O)c2ccc(Cl)cc2)c1	16.9%	-2.6%
Brc1cccc(-c2nnn3c2nc(NCc2ccc4c(c2)OCO4)c2ccccc23)c1	-22.0%	-2.1%
Cc1cc(C)c2nc(N(Cc3cccnc3)C(=O)c3cccs3)sc2c1	-0.2%	-7.2%
O=C(CC(NC(=O)c1ccccc1)c1ccccc1)Nc1cccc2ccccc12 (configuration not stated)	25.1µM*	-3.5%
CCOC(=O)c1cccc(NC(=O)/C=C/c2ccc3c(c2)OCO3)c1	-10.7%	-8.0%
Cc1ccc(NC(=O)/C(C#N)=C\c2ccc(Cl)cc2Cl)cc1C	-12.4%	-3.6%
COc1ccc(NS(=O)(=O)c2ccc(OC)c(N(C)S(=O)(=O)c3ccc(Cl)cc3)c2)cc1	-20.8%	-1.1%
CCCCNC(=O)CCCn1c(=O)c2ccccc2n(Cc2ccccc2C)c1=O	-10.6%	-2.6%
O=C(NCc1cccnc1)c1sc2cc(Cl)ccc2c1Cl	0.1%	-10.6%
Cc1ccc(NC(=O)N2N=C(c3ccc(F)cc3)CC2c2ccc(F)cc2)cc1 (configuration not stated)	1.26µM*	1.4%
Cc1coc2c(C)c3oc(=O)c(CCC(=O)N4CCCCC4)c(C)c3cc12	-0.4%	-0.7%
CC(C)=CCc1c2c(c3occ(-c4ccc(O)cc4)c(=O)c3c1O)C=CC(C)(C)O2	?	-8.6%
CCC(C)n1c(=N)c(C(=O)NCc2ccco2)cc2c(=O)n3cc(C)ccc3nc21 (configuration not stated)	5.3%	-7.1%
CCOc1ccc(NC(=O)/C=C/c2ccc(OC)cc2)c([N+](=O)[O-])c1	3.98µM*	14.1µM*
Cc1ccc2cc(CN(Cc3cccs3)Cc3nnnn3C(C)(C)C)c3nnnn3c2c1	-5.2%	-3.4%
CCc1ccc(-n2c(=O)c3sc4ccccc4c3n(CC(=O)N3CCCC3)c2=O)cc1	3.7%	-2.1%
COc1cccc(Nc2nc(-c3sc(N)nc3C)cs2)c1	12.6µM*	?
O=C(NCc1ccco1)c1nc2ccccc2s1	-3.9%	-6.0%
O=C(Nc1ccc(F)cc1)c1ccc(COc2ccccc2)cc1	12.6µM*	-1.1%
O=C1/C(=C\c2ccc(-c3ccccc3Cl)o2)SC(=S)N1CC1CCCO1 (configuration not stated)	15.8µM*	-4.1%
SMILES	Cruzain inh noDet	Cruzain Triton
O=C(O)Cn1nc(N2CCN(c3ccccc3)CC2)ccc1=O	-7.0%	-2.6%
Cc1ccc(CNc2ccc3c(c2)OCO3)cc1	25.1µM*	-2.8%
CCOC(=O)c1cccc(NC(=O)N2Cc3ccccc3Oc3ncccc32)c1	5.6%	-7.9%
COc1ccc(COc2ccsc2C(=O)Nc2ccc(Cl)cc2)cc1	-8.6%	6.3%
CCOc1cc(NC(=S)Nc2ccccc2)c(OCC)cc1NC(=O)c1ccc(OC)cc1	15.8µM*	-2.8%
CCOC(=O)c1ccc(NC(=O)CSc2ccc(-c3sc(C)nc3C)nn2)cc1	-7.8%	-1.6%
COc1cccc(NS(=O)(=O)c2ccc3[nH]cc(C(=O)N(C)C4CCCCC4)c(=O)c3c2)c1	-0.3%	-0.4%
Cc1nnc(NC(=O)CSc2nnc3c(n2)[nH]c2ccccc23)s1	4.8%	-2.8%
CCCCNC(=O)C1=C(N)C(C(=O)Nc2ccc(C)c(S(=O)(=O)N3CCCCC3)c2)SC1=Nc1ccc(C)cc1C (configuration not stated)	7.94µM*	7.1%
CCC(=O)N1CCc2cc(S(=O)(=O)CCC(=O)Nc3ccc(OC(F)(F)F)cc3)ccc21	12.9%	-5.1%
CNc1oc(C)nc1S(=O)(=O)c1ccc(C)cc1	-5.1%	-0.9%
CCOC(=O)c1c(S(=O)(=O)NCC(=O)N(C)c2ccc(C)cc2)c(C)n(C)c1C	6.7%	0.0%
COc1ccc(C(=O)Oc2cccc(/C=N/NC(N)=S)c2)cc1	15.8µM*	?
Cc1nn(-c2ccccc2)c2sc(C(=O)OCn3nnc4ccccc4c3=O)cc12	25.1µM*	-4.2%

High-throughput results: PubChem, National Center for Advancing Translational Sciences (NCATS)
